The text below walks through data of PubChem BioAssay AID1851 (National Center for Advancing Translational Sciences (NCATS), 2009).

The structures appear in SMILES notation. The whole screen tested about 16,000 compounds, of which about 5,100 (32%) were called active. Roughly 25% stayed inconclusive and do not appear here. Calls follow the shape of the dose curve; as a rule, active = well fitted curve in the direction sought with a large enough effect; inconclusive = small, poorly fitted or top-dose-only effect, or effect the other way; inactive = no such curve, though single readings can be large or run the other way. This is one part of the list.
% is scaled to controls: 0 for no effect and ±100 for the full control effect.

In the experiment the target is Cytochrome P450 3A4 (Homo sapiens) (UniProt P08684). The experiment can be described thus: Cytochrome panel assay with activity outcomes. Conditions: recombinant CYP, pro-luciferin dealkylation, luminescence, p450-cyp3a4; series mostly up to 57.1 µM; activity, negative = inhibition: at the top concentration.
Chain of Cytochrome P450 3A4 (Homo sapiens) (P08684 whole entry, looked up): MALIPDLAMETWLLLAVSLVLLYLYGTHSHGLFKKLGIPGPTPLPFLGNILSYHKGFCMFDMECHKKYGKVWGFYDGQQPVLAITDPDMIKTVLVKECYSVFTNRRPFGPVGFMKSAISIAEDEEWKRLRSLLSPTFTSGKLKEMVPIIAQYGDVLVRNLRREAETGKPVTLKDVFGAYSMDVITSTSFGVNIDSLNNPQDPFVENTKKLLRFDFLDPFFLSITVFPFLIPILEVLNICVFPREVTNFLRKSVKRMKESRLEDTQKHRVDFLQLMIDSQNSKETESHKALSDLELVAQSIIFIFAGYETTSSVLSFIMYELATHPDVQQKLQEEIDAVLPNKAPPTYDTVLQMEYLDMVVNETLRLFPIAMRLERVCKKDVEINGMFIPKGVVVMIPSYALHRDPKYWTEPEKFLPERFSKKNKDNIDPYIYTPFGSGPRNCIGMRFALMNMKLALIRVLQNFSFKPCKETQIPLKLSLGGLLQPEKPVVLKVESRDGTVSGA
As for `Cc1c(Br)c([N+](=O)[O-])nn1CC(=O)NCc1cccs1`, the “activity, negative = inhibition” value was -4.17% [at 2.29 µM] (inactive). Still for that read-out and setting: under `O=C(O)C1(Nc2ccc(Cl)cc2)CCCC1` stands -9.17% [at 11.4 µM] (inactive); under `COc1ccc(-c2nc3cnc(Nc4ccccc4)nc3n(CCC#N)c2=O)cc1`, -23.2% (inactive). Regarding `Cn1c(=O)n(-c2cccc(Cl)c2)c(=O)c2c3c(sc21)COC(C)(C)C3`, the activity, negative = inhibition is -4.67% [at 2.29 µM] (inactive).

As to `COc1ccccc1N(CC(=O)NCC1CCCO1)C(=O)CNS(=O)(=O)c1ccc(C)cc1` (stereo not drawn), the AC50 was 7.94 µM (active). On the same count and under the same terms, the value for `COc1cccc(-c2nc(NCc3cccnc3)c3ccccc3n2)c1` was 2 µM (active).

As for `C=CC[C@@H](C(=O)O)c1ccccc1`, the activity, negative = inhibition was -1.41% [at 11.4 µM] (inactive). `O=C(CN1CCN(S(=O)(=O)c2ccccc2)CC1)NC(=O)NCc1ccccc1`: the “activity, negative = inhibition” value is -19.4% (inactive).

As for `CCc1ccccc1N1C(=O)c2cccc3c(N4CCOCC4)c([N+](=O)[O-])cc(c23)C1=O`, the “activity, negative = inhibition” value is -15.7% (inactive).

With `O=C(O)[C@H](CCc1ccccn1)c1ccccc1`, the activity, negative = inhibition is 0.483% [at 11.4 µM] (inactive). As to `O=C(NCc1cccnc1)/C(=C/c1ccc(-c2cccc(Cl)c2)o1)S(=O)(=O)c1ccccc1`, the AC50 is 0.501 µM (active). Turning to `CN(C)S(=O)(=O)Oc1cccc(C(=O)Nc2ccc(Cl)c(Cl)c2)c1`, the AC50 was 25.1 µM (active). Turning to `CCOC(=O)Cn1c(-c2ccccc2)nc2ccccc2c1=O`, the “activity, negative = inhibition” value is 19.7% (inactive). Turning to `COCCCNC(=O)Cn1nc(-c2ccccc2OC)ccc1=O`, the “activity, negative = inhibition” value is -9.12% (inactive). In the case of `Oc1ccccc1CNCc1ccccc1O`, the activity, negative = inhibition is -7.01% [at 11.4 µM] (inactive). Regarding `O=C(Nc1ccccc1C(=O)NCCc1ccccc1)c1ccco1`, the half-maximal activity concentration (AC50) is 14.1 µM (active). Still for that read-out and setting: the value for `O=C(/C=C\c1ccc(O)c(O)c1)OCCc1ccccc1` was 15.8 µM (active); that for `O=C(NC(=S)N(CCCCO)C1CCCCC1)c1sc2ccccc2c1Cl` was 3.16 µM (active).

Regarding `CCCN1C(=O)C2(/C(=C(\O)c3ccc4c(c3)OCCO4)C(=O)C(=O)N2CCCOC)c2ccccc21` (stereo not drawn), the “activity, negative = inhibition” value is -10.1% (inactive). The same measure, in the same setting: under `Cc1ccc(-c2nc3ccccc3o2)cc1NC(=O)Cc1cccs1` stands 28.9% (inactive). On to `Cc1nc2ccc(S(=O)(=O)NC(CC(C)C)C(=O)O)cc2s1` (stereo not drawn), for which the activity, negative = inhibition is -3.56% [at 2.29 µM] (inactive). Regarding `O=C(O)c1cccc(C(=O)O)c1S(=O)Cc1ccccc1` (stereo not drawn), the activity, negative = inhibition was -7.75% [at 11.4 µM] (inactive). Still for that read-out and setting: the value for `O=C(O)[C@@H](S)[C@H](S)C(=O)O` was -14.7% [at 11.4 µM] (inactive).

As to `O[C@H](COc1ccccc1)CN1CCCCC1`, the activity, negative = inhibition was -3.03% [at 11.4 µM] (inactive). As to `COC(=O)c1ccc(C(=O)OC)c(NC(=O)CSCc2ccc(Br)cc2)c1`, the AC50 was 12.6 µM (active). On the same count and under the same terms, the value for `Cc1ccc(-c2ccc(=O)n(CC(=O)N3CCN(c4cccc(C)c4)C(C)C3)n2)cc1` (stereo not drawn) was 14.1 µM (active); that for `Cn1c(-c2ccc3c(c2)OCO3)cnc1NCc1ccccc1` was 7.94 µM (active). Turning to `CCOC(=O)c1cc(-c2ccccc2)sc1NC(=S)Nc1cc(C)ccn1`, the AC50 is 2.82 µM (active). As for `COc1ccccc1N1CCN(CCN(C(=O)C2CCCCC2)c2ccccn2)CC1`, the AC50 was 3.98 µM (active). For the compound `COc1ccc(O)c(/C=N/NC(=O)CSc2nnc(C)n2-c2ccccc2)c1`, the AC50 is 7.94 µM (active). For `O=C(NCc1ccccc1Cl)c1cnccn1`, the AC50 was 1 µM (active). In the case of `C=C(C)[C@H]1CC=C(C)/C(=N/NC(=O)CNc2ccccc2OC)C1`, the AC50 was 10 µM (active).

For `Cc1ccc(-n2c(=O)[nH]cc(C(=O)N3CCc4ccccc43)c2=O)cc1`, the “activity, negative = inhibition” value is -21.6% (inactive). Still for that read-out and setting: under `COc1ncc2nc(-c3ccccc3)c(=O)n(C)c2n1` stands -25.8% (inactive). Same read-out and setting: under `COCC(=O)N1CCC2(CC1)CN(Cc1cc(C(F)(F)F)cc(C(F)(F)F)c1)C2` stands -17% (inactive). Take `CCCCCNCc1cccc(Br)c1`: the “activity, negative = inhibition” value was -4.34% (inactive). Still for that read-out and setting: under `O=C(N/N=C/c1cccc(Oc2ccccc2)c1)c1cccc(Br)c1` stands -29.7% (inactive). For `Cc1ccc(C2Nc3ccccc3C(=O)N2Cc2ccco2)cc1` (stereo not drawn), the AC50 is 14.1 µM (active).

As to `O=C(COC(=O)c1cccnc1)c1ccc(Cl)c(Cl)c1`, the AC50 was 0.562 µM (active).

On to `O=C(Cn1cc(C(=O)c2ccco2)c2ccccc21)NCc1ccco1`, for which the AC50 was 25.1 µM (active). `CCOC(=O)c1c(C)[nH]c(C)c1C(=O)COC(=O)c1ccc(S(=O)(=O)N(CC)CC)cc1`: the AC50 was 0.282 µM (active). For `COc1ccc(-n2ncc3c(NCC4CCCO4)ncnc32)cc1` (stereo not drawn), the “activity, negative = inhibition” value is -18.3% (inactive).

Take `Cc1cc(C)nc(SCc2nnc(SCC(N)=O)n2Cc2ccco2)n1`: the AC50 is 15.8 µM (active). On to `O=C(O)CSc1sc(=S)sc1SCC(=O)O`, for which the AC50 was 11.2 µM (active). In the case of `COc1cc([C@H](O)C(=O)O)ccc1O`, the AC50 result was “inactive”. As for `CN(C)CCCN1c2ccccc2Sc2ccc3ccccc3c21`, the activity, negative = inhibition is -13.6% [at 11.4 µM] (inactive). `Cc1ccccc1-c1cc(NCc2ccccc2)ncn1`: the AC50 result was “inactive”.

Take `Nc1nc(Br)c2c(F)cccc2c1-c1ccc(F)cc1`: the AC50 is 22.4 µM (active). On the same count and under the same terms, the value for `Cc1ccc2nc(SCC(=O)c3ccc4c(c3)OCO4)[nH]c2c1` was 2.24 µM (active). The same measure, in the same setting: under `COc1ccc(/C=C2\SC(=O)N(CCNC(=O)C3CC(=O)N(c4ccccc4)C3)C2=O)cc1` (stereo not drawn) stands 2.82 µM (active). In the case of `CC(C)OC(=O)CC12CN(C)CC(CC(=O)OC(C)C)(CN(C)C1)C2=O`, the activity, negative = inhibition is 15.3% [at 2.29 µM] (inactive). As to `Cc1oc(C(C)(C)C)cc1C(=O)Nc1cccc(/C=C/C(=O)O)c1`, the “activity, negative = inhibition” value was 22.4% (inactive). For the compound `CCCS(=O)(=O)N1CCCC(C(=O)NCCCOC(C)C)C1` (stereo not drawn), the “activity, negative = inhibition” value was -4.73% (inactive). On to `COc1ccc(S(=O)(=O)N2CCC(N3CCCCC3)CC2)cc1`, for which the “activity, negative = inhibition” value is -24.3% (inactive).

As for `COCCn1c(=O)c(-c2cccs2)nc2cnc(N(C)C)nc21`, the AC50 was 7.94 µM (active). For `COC(=O)c1ccccc1N/C=C1\CCc2c(c(C)nn2-c2ccccn2)C1=O`, the AC50 was 14.1 µM (active).

As for `CCCCNC(=O)NS(=O)(=O)c1cnccc1Sc1ccc(Cl)cc1`, the activity, negative = inhibition was -25.5% [at 2.29 µM] (inactive). For `COc1ccc(-c2ccc(=N)n(CCCC(=O)O)n2)cc1`, the “activity, negative = inhibition” value is 1.19% (inactive). As to `COCC(=O)N1CCC2(CC1)CCN(C(=O)Nc1cccc(F)c1)CC2`, the “activity, negative = inhibition” value is -0.0079% (inactive). Regarding `CC(C)(C)C(=O)[C@H]([C@@H](c1ccccc1)N1CCOCC1)N1CCOCC1`, the AC50 is 2.51 µM (active). For the compound `Cc1ccc(NC(=O)CCC(=O)NNC(=O)c2cccs2)c(C)c1`, the activity, negative = inhibition is -1.38% [at 2.29 µM] (inactive). Regarding `CCOC(=O)[C@H](CCc1ccccc1)N[C@@H](C)C(=O)N1CCC[C@H]1C(=O)O`, the “activity, negative = inhibition” value is 16.2% [at 25.6 µM] (inactive). Regarding `COc1cccc(-c2nc(NCCNC(C)=O)c3ccccc3n2)c1`, the AC50 was 12.6 µM (active). Consider `C/C(CC(=O)Nc1cc(C)ccn1)=N\NC(=O)COc1cccc(C)c1`, for which the activity, negative = inhibition was -15.1% [at 2.29 µM] (inactive).

For `O=C1C[C@@H](O)[C@@H](O)[C@@H]2[C@H]3C(=O)N(c4ccc(F)cc4F)C(=O)[C@@H]3CC[C@H]12`, the activity, negative = inhibition is -11% [at 11.4 µM] (inactive). Same read-out and setting: under `CCS(=O)(=O)N1CCC(C(=O)NCc2ccccc2OC)CC1` stands 4.92% [at 11.4 µM] (inactive). With `Cc1cc2ccccc2c[n+]1CC(O)C[n+]1cc2ccccc2cc1C`, the activity, negative = inhibition was -6.74% [at 11.4 µM] (inactive). Consider `Cc1ccccc1CNc1ncnc2c1ncn2[C@@H]1O[C@@H](CO)[C@H](O)[C@@H]1O`, for which the “activity, negative = inhibition” value is 2.17% (inactive). Turning to `COc1ccccc1NC(=S)NNC(=O)c1c(Cl)c(C)nn1C`, the AC50 is 15.8 µM (active). Turning to `CCCN(CCC)S(=O)(=O)c1ccc(C(=O)O)cc1`, the “activity, negative = inhibition” value is -12.2% [at 25.6 µM] (inactive). For the compound `CCOC(=O)N/N=C1/C[C@@H](O)[C@@H](O)[C@@H]2[C@@H]3C(=O)N(c4cccc(Oc5ccccc5)c4)C(=O)[C@H]3CC[C@H]12`, the activity, negative = inhibition is -29.2% [at 11.4 µM] (inactive). For the compound `O=C(O)CNCCc1ccccc1`, the activity, negative = inhibition was -11.1% [at 11.4 µM] (inactive).

As to `OC(CN1CCCCC1)CN1CCCCC1`, the “activity, negative = inhibition” value was 12.3% (inactive).

For `CN(C)c1ccc(-c2cc(-n3ccnc3)ncn2)cc1`, the AC50 is 0.0631 µM (active). For `Cc1cc(C)c2cc(CN(Cc3nnnn3Cc3ccc(F)cc3)C3CCCC3)c(=O)[nH]c2c1`, the AC50 is 10 µM (active). `O=C(Cc1ccccc1)N/N=C/c1ccccc1OCc1ccc(Cl)cc1`: the AC50 was 15.8 µM (active).

Consider `Cn1c(-c2ccc3c(c2)OCO3)cc(=O)c2ccccc21`, for which the AC50 is 10 µM (active). `COC(=O)CSc1cc(C(F)(F)F)nc(-c2ccccn2)n1`: the AC50 (in general, the concentration giving half of the maximal activity seen) was “inactive”. For the compound `CC(C)CO/N=C1/[C@H]2O[C@@H]2[C@@H](O)[C@H]2[C@H]1CCn1c(=O)n(C)c(=O)n12`, the activity, negative = inhibition was -9.68% [at 11.4 µM] (inactive). As to `Cc1cc2c(s1)CCCCC(=O)N2`, the “activity, negative = inhibition” value is 23.4% (inactive).

With `O=C(CSc1ncnc2nc[nH]c12)c1ccccc1`, the activity, negative = inhibition is -16.5% [at 11.4 µM] (inactive). For `O=C(Nc1ccccc1)C(Cc1ccccc1)NC(=O)C12CC3CC(CC(C3)C1)C2` (stereo not drawn), the “activity, negative = inhibition” value was -5.95% (inactive).

On to `NC(=S)SCCC(=O)O`, for which the activity, negative = inhibition is -7.17% [at 11.4 µM] (inactive). In the case of `Nc1nc(N)c2nn(-c3ccc(C(=O)O)cc3)nc2n1`, the activity, negative = inhibition was -6.41% [at 11.4 µM] (inactive). Still for that read-out and setting: the value for `O=C(O)c1ccc(Cc2ccccc2C(=O)O)cc1` was -8.32% [at 11.4 µM] (inactive).

As for `CC(C)[C@H](NC(=O)OC(C)(C)C)[C@@H](O)CC(=O)OC(C)(C)C`, the activity, negative = inhibition is -23.3% [at 11.4 µM] (inactive). Take `CCn1c2ccccc2c2cc(NC(=O)C/C(C)=N/NC(=O)c3ccccc3N)ccc21`: the AC50 was 7.08 µM (active). Take `CCCC[C@@H]1C[C@H]1C(NC(=O)c1ccco1)c1ccc(Cl)cc1` (stereo partly drawn): the concentration at half-maximal activity (AC50) is 7.94 µM (active). Regarding `Cc1cccc(CNc2ncncc2-c2ccccc2C(F)(F)F)c1`, the AC50 is 0.0794 µM (active). Consider `O=C(CSc1nnc(-c2ccc(Cl)cc2Cl)n1C1CCCCC1)NC1CCS(=O)(=O)C1` (stereo not drawn), for which the AC50 is 10 µM (active). Regarding `CCOC(=O)CCCNC(=O)c1cncc(Br)c1`, the AC50 was 14.1 µM (active). Take `CCOCC(=O)Nc1cc(-c2cn3cccnc3n2)ccc1C`: the “activity, negative = inhibition” value was 24.8% (inactive). Same read-out and setting: the value for `COc1cccc(CSCC(=O)O)c1` was -5.22% [at 11.4 µM] (inactive).
